# Key:
# Assay in all cases: DAPPL (digital affinity profiling via proximity ligation, sequencing); 10 mM Tris-HCl pH 7.5, 50 mM NaCl, 1 mM DTT, 4% glycerol, room temperature, 30 min; GST-TFs on glutathione beads, 16-mer random dsDNA library, 0.1% formaldehyde crosslink after washing; high values mean tight binding
# FLI1 = biological target: T1, FLI1 (Homo sapiens, UniProt Q01543 1-452); details: protein: recombinant; tags: N-terminal GST; dsDNA, one strand shown
# T1 sequence: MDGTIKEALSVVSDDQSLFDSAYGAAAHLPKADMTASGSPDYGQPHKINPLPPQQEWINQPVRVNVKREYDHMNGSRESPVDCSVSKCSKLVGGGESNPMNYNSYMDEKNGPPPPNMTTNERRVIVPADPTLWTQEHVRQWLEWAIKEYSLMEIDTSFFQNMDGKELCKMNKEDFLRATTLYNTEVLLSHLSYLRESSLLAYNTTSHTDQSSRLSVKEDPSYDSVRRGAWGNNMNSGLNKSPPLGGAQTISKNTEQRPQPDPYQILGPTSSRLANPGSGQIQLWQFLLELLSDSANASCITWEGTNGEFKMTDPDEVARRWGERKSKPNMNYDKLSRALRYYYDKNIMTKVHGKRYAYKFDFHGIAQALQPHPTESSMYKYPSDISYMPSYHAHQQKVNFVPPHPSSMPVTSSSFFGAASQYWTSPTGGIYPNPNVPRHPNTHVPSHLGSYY
# Method in brief: (§1)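 Binding signal is defined as a hexamer's read frequency for one factor over its frequency for the tag-only sample. To obtain reads, GST-fused human transcription factors were expressed in yeast, captured on glutathione beads, barcoded with DNA and pooled with that sample. Pools met 200 nmole of a 16-mer random double-stranded DNA library in Tris/NaCl/DTT/glycerol buffer for 30 min at room temperature before washing, 0.1% formaldehyde crosslinking, proximity ligation (BsaI/T4 ligase, 1 h, 37 °C), PCR and Illumina NextSeq500 sequencing.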
# ELK1 = biological target: T2, ELK1 (Homo sapiens, UniProt P19419 1-428); details: protein: recombinant; tags: N-terminal GST; dsDNA, one strand shown
# T2 sequence: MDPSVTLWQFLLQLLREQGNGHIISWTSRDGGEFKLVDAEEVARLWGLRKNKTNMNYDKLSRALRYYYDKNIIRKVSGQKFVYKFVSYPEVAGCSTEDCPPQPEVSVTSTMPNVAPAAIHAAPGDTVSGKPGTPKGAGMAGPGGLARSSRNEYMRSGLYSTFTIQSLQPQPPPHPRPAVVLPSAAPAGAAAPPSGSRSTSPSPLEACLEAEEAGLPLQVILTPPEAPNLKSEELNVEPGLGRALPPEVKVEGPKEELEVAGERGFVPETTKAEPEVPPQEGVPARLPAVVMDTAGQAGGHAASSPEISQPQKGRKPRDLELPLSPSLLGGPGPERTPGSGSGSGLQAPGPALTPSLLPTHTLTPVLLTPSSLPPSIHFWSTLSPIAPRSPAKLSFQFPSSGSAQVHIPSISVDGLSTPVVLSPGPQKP
# Method in brief: as §1
# GABPA = biological target: T3, GABPA (Homo sapiens, UniProt Q06546 1-454); details: protein: recombinant; tags: N-terminal GST; dsDNA, one strand shown
# T3 sequence: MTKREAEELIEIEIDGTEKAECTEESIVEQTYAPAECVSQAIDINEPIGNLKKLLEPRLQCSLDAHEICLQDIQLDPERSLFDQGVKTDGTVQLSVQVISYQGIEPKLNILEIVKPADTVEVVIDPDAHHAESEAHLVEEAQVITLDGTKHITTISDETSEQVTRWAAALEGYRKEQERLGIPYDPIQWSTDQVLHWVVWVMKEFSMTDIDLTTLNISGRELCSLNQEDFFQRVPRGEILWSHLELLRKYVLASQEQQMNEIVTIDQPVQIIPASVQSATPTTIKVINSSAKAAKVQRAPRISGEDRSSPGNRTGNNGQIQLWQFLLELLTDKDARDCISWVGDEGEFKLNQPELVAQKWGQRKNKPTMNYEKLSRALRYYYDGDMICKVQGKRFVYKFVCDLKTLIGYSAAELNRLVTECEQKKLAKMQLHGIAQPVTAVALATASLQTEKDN
# Method in brief: as §1
# ERG = biological target: T4, ERG (Homo sapiens, UniProt P11308 1-479); details: protein: recombinant; tags: N-terminal GST; dsDNA, one strand shown
# T4 sequence: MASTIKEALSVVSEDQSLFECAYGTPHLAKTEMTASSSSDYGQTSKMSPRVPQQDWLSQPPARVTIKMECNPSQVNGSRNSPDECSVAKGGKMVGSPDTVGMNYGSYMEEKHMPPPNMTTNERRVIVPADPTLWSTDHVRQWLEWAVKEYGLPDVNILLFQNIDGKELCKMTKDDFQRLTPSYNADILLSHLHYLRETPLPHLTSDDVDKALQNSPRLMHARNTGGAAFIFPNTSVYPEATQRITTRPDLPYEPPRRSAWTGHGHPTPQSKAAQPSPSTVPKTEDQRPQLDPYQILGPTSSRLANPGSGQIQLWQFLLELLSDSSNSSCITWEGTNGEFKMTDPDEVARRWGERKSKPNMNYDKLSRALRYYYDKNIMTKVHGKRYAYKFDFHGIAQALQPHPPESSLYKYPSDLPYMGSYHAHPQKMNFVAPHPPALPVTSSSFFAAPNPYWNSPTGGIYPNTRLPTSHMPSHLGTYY
# Method in brief: as §1
# ELF1 = ELF1 (Homo sapiens, UniProt P32519 1-619); details: protein: recombinant; tags: N-terminal GST; dsDNA, one strand shown
# Method in brief: as §1
# EHF = biological target: T5, EHF (Homo sapiens, UniProt Q9NZC4 1-300); details: protein: recombinant; tags: N-terminal GST; dsDNA, one strand shown
# T5 sequence: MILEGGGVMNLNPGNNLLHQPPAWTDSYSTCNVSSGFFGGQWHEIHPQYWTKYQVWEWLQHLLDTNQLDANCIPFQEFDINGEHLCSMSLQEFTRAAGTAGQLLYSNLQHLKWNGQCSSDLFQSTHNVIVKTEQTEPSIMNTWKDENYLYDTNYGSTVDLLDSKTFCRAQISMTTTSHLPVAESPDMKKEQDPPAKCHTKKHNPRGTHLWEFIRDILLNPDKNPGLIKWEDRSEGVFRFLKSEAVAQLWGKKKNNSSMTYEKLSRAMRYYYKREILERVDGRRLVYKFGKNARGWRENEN
# Method in brief: as §1
# SPI1 = SPI1 (Homo sapiens, UniProt P17947 1-270); details: protein: recombinant; tags: N-terminal GST; dsDNA, one strand shown
# Method in brief: as §1
# SPIB = SPIB (Homo sapiens, UniProt Q01892 1-262); details: protein: recombinant; tags: N-terminal GST; dsDNA, one strand shown
# Method in brief: as §1
# ELK3 = biological target: T6, ELK3 (Homo sapiens, UniProt P41970 1-407); details: protein: recombinant; tags: N-terminal GST; dsDNA, one strand shown
# T6 sequence: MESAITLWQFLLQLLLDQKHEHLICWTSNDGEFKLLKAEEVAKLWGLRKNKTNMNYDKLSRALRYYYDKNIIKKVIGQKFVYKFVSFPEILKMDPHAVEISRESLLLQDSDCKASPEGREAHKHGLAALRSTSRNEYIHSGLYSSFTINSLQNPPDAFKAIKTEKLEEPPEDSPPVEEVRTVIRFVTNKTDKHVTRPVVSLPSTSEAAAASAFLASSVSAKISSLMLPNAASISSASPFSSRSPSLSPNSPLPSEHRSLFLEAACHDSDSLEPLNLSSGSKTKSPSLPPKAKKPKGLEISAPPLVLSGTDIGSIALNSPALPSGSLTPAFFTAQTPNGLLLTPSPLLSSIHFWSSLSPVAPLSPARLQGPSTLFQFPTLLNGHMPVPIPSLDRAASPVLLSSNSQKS
# Method in brief: as §1
# FEV = biological target: T7, FEV (Homo sapiens, UniProt Q99581 1-238); details: protein: recombinant; tags: N-terminal GST; dsDNA, one strand shown
# T7 sequence: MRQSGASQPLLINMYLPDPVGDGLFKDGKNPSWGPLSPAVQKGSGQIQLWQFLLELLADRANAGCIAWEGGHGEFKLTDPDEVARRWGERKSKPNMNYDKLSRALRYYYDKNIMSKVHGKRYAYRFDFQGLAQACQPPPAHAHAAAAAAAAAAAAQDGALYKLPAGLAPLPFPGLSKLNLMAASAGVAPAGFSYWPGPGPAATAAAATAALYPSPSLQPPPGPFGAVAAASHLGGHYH
# Method in brief: as §1
# ETV5 = ETV5 (Homo sapiens, UniProt P41161 1-510); details: protein: recombinant; tags: N-terminal GST; dsDNA, one strand shown
# Method in brief: as §1
# HSF1 = HSF1 (Homo sapiens, UniProt Q00613 1-529); details: protein: recombinant; tags: N-terminal GST; chain copies: 3; dsDNA, one strand shown
# Method in brief: as §1
# SPIC = biological target: T8, SPIC (Homo sapiens, UniProt Q8N5J4 1-248); details: protein: recombinant; tags: N-terminal GST; dsDNA, one strand shown
# T8 sequence: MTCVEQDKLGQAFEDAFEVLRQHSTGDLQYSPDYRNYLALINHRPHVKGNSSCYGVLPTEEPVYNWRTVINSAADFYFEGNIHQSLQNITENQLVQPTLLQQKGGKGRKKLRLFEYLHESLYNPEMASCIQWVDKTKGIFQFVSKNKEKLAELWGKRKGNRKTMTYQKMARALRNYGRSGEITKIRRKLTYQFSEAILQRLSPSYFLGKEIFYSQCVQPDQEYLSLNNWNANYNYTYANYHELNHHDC
# Method in brief: as §1
# ELF4 = ELF4 (Homo sapiens, UniProt Q99607 1-663); details: protein: recombinant; tags: N-terminal GST; dsDNA, one strand shown
# Method in brief: as §1
# ELK4 = biological target: T9, ELK4 (Homo sapiens, UniProt P28324-2 1-405); details: protein: recombinant; tags: N-terminal GST; dsDNA, one strand shown
# T9 sequence: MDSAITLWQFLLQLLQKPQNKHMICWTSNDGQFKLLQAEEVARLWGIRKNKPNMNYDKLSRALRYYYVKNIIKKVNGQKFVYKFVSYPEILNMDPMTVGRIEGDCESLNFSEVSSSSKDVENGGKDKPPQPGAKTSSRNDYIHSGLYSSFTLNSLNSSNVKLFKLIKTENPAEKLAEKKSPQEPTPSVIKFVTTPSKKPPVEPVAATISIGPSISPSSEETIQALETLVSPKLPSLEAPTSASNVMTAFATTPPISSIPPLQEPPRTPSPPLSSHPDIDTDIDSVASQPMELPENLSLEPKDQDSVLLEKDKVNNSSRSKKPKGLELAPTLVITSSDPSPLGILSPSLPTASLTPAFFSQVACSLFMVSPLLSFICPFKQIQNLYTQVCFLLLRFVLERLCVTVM
# Method in brief: as §1
# ETV2 = biological target: T10, ETV2 (Homo sapiens, UniProt O00321 1-342); details: protein: recombinant; tags: N-terminal GST; dsDNA, one strand shown
# T10 sequence: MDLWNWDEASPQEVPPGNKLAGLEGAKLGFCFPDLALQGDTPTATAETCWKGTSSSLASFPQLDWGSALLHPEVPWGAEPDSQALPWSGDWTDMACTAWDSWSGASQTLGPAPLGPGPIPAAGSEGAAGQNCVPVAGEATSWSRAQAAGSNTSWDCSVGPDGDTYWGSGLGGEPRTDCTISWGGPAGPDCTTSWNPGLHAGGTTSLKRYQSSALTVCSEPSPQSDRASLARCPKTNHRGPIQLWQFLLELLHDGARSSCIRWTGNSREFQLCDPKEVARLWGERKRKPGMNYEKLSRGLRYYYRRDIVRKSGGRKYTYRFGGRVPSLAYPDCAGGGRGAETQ
# Method in brief: as §1
# ELF3 = biological target: T11, ELF3 (Homo sapiens, UniProt P78545 1-371); details: protein: recombinant; tags: N-terminal GST; dsDNA, one strand shown
# T11 sequence: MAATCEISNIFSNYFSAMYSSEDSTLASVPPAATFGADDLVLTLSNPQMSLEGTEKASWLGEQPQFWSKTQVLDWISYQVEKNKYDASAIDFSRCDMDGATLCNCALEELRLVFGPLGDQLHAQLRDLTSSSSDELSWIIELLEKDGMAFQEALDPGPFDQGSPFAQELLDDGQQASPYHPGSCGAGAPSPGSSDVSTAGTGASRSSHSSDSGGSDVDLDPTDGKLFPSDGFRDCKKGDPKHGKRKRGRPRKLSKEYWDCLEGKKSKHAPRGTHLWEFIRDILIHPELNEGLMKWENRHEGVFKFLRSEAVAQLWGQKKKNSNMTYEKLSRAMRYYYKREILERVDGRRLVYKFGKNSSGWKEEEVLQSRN
# Method in brief: as §1
# CRX = CRX (Homo sapiens, UniProt O43186 1-299); details: protein: recombinant; tags: N-terminal GST; dsDNA, one strand shown
# Method in brief: as §1
# ETV1 = ETV1 (Homo sapiens, UniProt P50549 1-477); details: protein: recombinant; tags: N-terminal GST; dsDNA, one strand shown
# Method in brief: as §1
# Sequence of ETV1 (P50549 whole entry): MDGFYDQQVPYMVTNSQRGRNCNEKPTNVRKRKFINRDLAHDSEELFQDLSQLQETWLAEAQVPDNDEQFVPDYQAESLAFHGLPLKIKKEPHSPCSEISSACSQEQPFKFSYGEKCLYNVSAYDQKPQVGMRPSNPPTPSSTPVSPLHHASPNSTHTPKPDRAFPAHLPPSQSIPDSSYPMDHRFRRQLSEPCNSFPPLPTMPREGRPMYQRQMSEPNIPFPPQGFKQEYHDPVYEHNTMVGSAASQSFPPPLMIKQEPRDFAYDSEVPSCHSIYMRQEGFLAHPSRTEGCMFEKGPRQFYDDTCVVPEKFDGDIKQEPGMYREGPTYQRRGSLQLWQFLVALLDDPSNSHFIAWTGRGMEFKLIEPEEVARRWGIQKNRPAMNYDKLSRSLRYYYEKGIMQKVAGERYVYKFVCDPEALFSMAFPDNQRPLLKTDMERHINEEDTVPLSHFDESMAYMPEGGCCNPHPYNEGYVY
# Sequence of ELF4 (Q99607 whole entry): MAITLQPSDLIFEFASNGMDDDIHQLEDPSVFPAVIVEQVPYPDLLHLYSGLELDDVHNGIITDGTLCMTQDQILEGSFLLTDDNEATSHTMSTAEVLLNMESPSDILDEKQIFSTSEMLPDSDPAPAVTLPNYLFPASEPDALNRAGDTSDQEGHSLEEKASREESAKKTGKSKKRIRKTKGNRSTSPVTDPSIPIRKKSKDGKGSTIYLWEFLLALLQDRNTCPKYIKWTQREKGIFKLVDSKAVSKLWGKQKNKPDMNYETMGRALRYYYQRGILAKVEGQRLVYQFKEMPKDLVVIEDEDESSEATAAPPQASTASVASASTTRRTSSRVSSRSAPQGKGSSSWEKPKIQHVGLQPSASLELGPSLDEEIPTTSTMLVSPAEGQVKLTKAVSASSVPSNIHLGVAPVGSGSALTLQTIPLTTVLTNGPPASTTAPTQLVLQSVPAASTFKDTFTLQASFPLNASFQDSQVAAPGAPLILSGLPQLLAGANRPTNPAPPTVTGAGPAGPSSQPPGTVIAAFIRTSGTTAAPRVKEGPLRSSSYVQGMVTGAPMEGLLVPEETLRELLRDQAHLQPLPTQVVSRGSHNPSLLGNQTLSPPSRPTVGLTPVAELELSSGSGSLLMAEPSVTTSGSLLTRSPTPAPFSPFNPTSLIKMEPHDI
# Sequence of SPIB (Q01892 whole entry): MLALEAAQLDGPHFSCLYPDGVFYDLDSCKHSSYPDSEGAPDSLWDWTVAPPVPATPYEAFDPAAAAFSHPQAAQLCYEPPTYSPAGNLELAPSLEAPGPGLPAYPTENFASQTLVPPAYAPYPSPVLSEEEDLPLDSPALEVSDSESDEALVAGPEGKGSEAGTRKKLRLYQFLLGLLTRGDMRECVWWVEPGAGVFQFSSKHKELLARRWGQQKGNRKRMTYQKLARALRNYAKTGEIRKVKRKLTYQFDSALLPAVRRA
# Sequence of ETV5 (P41161 whole entry): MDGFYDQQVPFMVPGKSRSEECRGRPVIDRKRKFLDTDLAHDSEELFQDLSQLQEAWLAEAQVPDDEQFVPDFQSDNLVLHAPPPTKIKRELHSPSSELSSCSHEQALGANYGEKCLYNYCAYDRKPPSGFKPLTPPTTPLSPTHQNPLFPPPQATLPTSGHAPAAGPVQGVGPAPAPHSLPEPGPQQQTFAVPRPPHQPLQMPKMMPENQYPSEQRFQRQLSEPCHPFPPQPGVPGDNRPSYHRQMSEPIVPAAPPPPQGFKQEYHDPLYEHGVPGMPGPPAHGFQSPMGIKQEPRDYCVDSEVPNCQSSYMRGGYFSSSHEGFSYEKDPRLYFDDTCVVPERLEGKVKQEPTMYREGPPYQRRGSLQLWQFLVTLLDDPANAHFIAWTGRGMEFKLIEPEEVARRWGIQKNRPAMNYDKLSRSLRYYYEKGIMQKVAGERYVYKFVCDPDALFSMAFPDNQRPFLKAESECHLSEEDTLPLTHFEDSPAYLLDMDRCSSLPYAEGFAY
# Sequence of HSF1 (Q00613 whole entry): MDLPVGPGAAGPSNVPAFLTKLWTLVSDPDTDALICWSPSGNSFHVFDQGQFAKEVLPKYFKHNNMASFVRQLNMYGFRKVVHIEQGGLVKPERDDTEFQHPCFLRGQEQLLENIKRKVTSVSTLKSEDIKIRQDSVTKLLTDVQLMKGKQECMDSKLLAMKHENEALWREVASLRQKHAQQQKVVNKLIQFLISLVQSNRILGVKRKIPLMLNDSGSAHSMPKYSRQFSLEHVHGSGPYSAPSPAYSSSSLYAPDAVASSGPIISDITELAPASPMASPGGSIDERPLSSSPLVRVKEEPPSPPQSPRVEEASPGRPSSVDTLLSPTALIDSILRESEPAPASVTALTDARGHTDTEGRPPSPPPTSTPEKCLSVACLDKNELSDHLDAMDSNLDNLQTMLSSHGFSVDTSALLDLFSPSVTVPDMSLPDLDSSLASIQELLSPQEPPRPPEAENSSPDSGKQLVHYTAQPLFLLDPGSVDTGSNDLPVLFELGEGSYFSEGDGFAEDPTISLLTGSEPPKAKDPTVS
# Sequence of CRX (O43186 whole entry): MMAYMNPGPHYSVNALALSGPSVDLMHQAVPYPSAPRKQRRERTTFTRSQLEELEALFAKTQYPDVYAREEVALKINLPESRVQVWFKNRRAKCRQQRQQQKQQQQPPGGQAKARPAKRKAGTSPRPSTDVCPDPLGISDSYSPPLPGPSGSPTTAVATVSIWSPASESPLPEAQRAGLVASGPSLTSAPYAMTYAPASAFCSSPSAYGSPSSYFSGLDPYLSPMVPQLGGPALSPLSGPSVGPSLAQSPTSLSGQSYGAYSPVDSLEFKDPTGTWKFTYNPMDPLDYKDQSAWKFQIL
# Sequence of ELF1 (P32519 whole entry): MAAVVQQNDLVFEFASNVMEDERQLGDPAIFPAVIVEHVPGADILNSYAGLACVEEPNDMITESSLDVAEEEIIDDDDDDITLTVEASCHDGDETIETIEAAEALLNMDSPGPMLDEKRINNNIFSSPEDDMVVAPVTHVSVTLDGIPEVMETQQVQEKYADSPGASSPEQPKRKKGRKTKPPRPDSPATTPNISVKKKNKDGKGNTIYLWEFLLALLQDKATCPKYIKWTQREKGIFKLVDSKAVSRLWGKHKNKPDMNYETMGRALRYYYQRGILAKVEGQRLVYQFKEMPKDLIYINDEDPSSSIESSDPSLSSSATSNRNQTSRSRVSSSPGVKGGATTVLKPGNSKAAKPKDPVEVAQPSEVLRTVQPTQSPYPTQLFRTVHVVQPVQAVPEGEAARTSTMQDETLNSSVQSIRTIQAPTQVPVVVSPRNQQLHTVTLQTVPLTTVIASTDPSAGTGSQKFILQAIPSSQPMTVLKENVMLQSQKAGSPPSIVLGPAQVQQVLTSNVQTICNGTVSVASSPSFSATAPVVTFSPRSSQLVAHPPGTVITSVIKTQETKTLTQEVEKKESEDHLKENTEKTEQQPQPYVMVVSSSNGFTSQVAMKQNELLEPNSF
sequence,measurement,setting,value
TTCCGC,binding signal,FLI1,"3.03 fold enrichment (6-mer frequency, TF over GST control)"
same,binding signal,ELK1,"3.07 fold enrichment (6-mer frequency, TF over GST control)"
same,binding signal,GABPA,"2.79 fold enrichment (6-mer frequency, TF over GST control)"
same,binding signal,ERG,"3.22 fold enrichment (6-mer frequency, TF over GST control)"
same,binding signal,ELF1,"2.85 fold enrichment (6-mer frequency, TF over GST control)"
same,binding signal,EHF,"3.08 fold enrichment (6-mer frequency, TF over GST control)"
same,binding signal,SPI1,"4.75 fold enrichment (6-mer frequency, TF over GST control)"
same,binding signal,SPIB,"3.15 fold enrichment (6-mer frequency, TF over GST control)"
same,binding signal,ELK3,"3.03 fold enrichment (6-mer frequency, TF over GST control)"
same,binding signal,FEV,"3.1 fold enrichment (6-mer frequency, TF over GST control)"
same,binding signal,ETV5,"3.42 fold enrichment (6-mer frequency, TF over GST control)"
same,binding signal,HSF1,"1.34 fold enrichment (6-mer frequency, TF over GST control)"
same,binding signal,SPIC,"3.62 fold enrichment (6-mer frequency, TF over GST control)"
same,binding signal,ELF4,"2.82 fold enrichment (6-mer frequency, TF over GST control)"
same,binding signal,ELK4,"2.57 fold enrichment (6-mer frequency, TF over GST control)"
same,binding signal,ETV2,"2.79 fold enrichment (6-mer frequency, TF over GST control)"
same,binding signal,ELF3,"3.06 fold enrichment (6-mer frequency, TF over GST control)"
same,binding signal,CRX,"1.26 fold enrichment (6-mer frequency, TF over GST control)"
same,binding signal,ETV1,"3.17 fold enrichment (6-mer frequency, TF over GST control)"
